From ChEMBL document CHEMBL1961873, “Compounds: GSK PKIS; Assays: Nanosyn kinase panel” (2012) come the findings set out here.

SMILES strings stand for the structures. “And” between values parts separate entries of the source, which are not always exact repeats. Identical values can stand only once.

For experiment [1], the target named is Mitogen-activated protein kinase kinase kinase kinase 4 (Homo sapiens) (UniProt O95819). The following applies: at 1 µM.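 Also: reported figure is an averaged inhibition value.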
Chain of Mitogen-activated protein kinase kinase kinase kinase 4 (Homo sapiens) (O95819 2-1239 limits assumed): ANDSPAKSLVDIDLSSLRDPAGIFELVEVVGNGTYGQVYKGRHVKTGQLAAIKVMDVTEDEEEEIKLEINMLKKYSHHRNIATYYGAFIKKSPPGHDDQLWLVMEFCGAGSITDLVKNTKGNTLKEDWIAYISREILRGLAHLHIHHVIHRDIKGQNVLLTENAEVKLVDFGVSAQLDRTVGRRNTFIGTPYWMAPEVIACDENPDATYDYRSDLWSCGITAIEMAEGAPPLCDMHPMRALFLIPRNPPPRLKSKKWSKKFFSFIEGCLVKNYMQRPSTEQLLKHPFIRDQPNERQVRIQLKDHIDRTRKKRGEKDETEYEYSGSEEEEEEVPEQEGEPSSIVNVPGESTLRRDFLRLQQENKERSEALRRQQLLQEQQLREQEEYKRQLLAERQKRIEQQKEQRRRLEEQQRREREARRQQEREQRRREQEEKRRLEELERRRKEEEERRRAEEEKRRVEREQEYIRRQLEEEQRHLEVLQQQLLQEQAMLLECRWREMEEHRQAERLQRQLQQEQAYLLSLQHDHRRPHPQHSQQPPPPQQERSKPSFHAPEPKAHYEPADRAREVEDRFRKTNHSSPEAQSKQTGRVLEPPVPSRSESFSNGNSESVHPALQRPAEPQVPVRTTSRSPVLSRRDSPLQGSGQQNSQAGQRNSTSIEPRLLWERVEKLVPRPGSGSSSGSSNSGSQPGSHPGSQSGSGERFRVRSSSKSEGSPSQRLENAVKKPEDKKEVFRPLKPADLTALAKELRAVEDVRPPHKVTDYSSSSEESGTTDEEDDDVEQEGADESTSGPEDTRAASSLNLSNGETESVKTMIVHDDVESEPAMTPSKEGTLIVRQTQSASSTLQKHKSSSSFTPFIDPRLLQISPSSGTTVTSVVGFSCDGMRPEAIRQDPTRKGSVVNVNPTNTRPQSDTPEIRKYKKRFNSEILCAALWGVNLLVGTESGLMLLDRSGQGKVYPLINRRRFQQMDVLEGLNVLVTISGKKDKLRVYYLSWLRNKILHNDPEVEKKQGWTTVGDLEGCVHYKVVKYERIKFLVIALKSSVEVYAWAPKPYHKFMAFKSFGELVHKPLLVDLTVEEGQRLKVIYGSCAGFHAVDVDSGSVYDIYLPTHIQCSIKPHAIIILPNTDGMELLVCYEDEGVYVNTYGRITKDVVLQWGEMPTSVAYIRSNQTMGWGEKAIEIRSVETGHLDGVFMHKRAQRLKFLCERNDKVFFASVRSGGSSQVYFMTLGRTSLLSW
Experiment [2] has as its target Dual specificity mitogen-activated protein kinase kinase 1 (Homo sapiens) (UniProt Q02750). To be noted: at 0.1 µM.
Experiment [3] has the same target. The following applies: at 1 µM.
The target of experiment [4] is Misshapen-like kinase 1 (Homo sapiens) (UniProt Q8N4C8). The following applies: at 0.1 µM.
Experiment [5] has the same target. To be noted: at 1 µM.
In experiment [6] the target is T1, Serine/threonine-protein kinase 4 (Homo sapiens) (UniProt Q13043).
T1 sequence (whole entry): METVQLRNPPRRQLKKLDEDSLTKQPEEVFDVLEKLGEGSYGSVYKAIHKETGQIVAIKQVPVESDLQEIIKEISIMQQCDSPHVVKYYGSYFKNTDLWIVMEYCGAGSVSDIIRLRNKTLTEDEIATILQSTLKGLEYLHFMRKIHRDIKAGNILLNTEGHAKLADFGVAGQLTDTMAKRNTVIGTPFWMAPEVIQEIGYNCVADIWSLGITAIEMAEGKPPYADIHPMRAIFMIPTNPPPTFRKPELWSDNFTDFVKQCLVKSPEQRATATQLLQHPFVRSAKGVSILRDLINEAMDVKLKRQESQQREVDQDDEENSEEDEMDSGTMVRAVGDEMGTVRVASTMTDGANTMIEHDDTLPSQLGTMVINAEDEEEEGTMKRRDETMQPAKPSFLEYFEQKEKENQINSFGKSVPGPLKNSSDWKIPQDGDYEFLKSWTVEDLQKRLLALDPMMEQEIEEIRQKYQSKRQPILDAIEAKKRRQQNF
The following applies: at 0.1 µM.

Experiment [7] deals with T1, Serine/threonine-protein kinase 4 (Homo sapiens). To be noted: at 1 µM.
Experiment [8] addresses T2, Serine/threonine-protein kinase 3 (Homo sapiens) (UniProt Q13188).
T2 sequence (whole entry): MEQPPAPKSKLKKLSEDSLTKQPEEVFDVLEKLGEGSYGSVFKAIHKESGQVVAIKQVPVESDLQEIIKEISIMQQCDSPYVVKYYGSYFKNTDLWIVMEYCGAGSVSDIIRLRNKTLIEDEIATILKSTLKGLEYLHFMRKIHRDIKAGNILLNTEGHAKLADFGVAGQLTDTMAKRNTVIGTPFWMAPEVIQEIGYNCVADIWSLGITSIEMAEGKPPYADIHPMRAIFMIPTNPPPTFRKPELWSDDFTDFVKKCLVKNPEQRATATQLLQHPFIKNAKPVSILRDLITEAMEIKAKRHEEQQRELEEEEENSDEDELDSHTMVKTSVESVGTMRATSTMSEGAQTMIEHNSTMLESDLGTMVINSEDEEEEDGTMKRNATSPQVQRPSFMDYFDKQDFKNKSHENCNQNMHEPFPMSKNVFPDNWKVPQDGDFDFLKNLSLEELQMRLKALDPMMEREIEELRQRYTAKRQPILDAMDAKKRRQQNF
To be noted: at 0.1 µM.

For experiment [9], the target named is T2, Serine/threonine-protein kinase 3 (Homo sapiens). The following applies: at 1 µM.
For experiment [10], the target named is Serine/threonine-protein kinase 26 (Homo sapiens) (UniProt Q9P289). The following applies: at 0.1 µM.
Chain of Serine/threonine-protein kinase 26 (Homo sapiens) (Q9P289 2-416 limits assumed): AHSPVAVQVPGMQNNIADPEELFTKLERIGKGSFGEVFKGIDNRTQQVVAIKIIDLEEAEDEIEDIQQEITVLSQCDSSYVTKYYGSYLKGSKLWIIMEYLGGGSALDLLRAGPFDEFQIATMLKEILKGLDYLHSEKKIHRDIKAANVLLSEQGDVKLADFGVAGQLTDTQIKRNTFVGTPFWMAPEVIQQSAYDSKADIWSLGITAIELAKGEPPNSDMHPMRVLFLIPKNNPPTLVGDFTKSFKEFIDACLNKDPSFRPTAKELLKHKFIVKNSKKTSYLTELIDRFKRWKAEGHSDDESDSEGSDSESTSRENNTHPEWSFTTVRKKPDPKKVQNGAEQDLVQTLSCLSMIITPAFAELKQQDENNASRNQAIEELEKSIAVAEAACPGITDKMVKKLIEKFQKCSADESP
Experiment [11] shares this target. The following applies: at 1 µM.
Experiment [12] deals with Serine/threonine-protein kinase PAK 1 (Homo sapiens) (UniProt Q13153). To be noted: at 0.1 µM.
Chain of Serine/threonine-protein kinase PAK 1 (Homo sapiens) (Q13153 whole entry): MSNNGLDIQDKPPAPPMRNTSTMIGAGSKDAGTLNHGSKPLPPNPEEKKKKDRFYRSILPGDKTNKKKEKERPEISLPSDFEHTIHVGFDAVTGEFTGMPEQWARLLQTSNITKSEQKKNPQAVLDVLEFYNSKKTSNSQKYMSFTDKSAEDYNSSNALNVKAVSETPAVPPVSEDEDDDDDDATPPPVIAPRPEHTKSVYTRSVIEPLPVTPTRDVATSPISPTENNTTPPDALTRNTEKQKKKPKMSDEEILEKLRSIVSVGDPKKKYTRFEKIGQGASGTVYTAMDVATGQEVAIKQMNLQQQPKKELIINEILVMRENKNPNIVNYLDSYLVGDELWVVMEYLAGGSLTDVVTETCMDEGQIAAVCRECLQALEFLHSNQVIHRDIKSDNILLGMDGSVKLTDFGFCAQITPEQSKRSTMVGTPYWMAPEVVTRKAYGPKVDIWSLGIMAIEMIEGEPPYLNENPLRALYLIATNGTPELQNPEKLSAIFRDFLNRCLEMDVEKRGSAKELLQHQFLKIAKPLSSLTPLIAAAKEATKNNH
Experiment [13] shares this target. The following applies: at 1 µM.
The target of experiment [14] is Serine/threonine-protein kinase PAK 2 (Homo sapiens) (UniProt Q13177). To be noted: at 0.1 µM.
Chain of Serine/threonine-protein kinase PAK 2 (Homo sapiens) (Q13177 whole entry): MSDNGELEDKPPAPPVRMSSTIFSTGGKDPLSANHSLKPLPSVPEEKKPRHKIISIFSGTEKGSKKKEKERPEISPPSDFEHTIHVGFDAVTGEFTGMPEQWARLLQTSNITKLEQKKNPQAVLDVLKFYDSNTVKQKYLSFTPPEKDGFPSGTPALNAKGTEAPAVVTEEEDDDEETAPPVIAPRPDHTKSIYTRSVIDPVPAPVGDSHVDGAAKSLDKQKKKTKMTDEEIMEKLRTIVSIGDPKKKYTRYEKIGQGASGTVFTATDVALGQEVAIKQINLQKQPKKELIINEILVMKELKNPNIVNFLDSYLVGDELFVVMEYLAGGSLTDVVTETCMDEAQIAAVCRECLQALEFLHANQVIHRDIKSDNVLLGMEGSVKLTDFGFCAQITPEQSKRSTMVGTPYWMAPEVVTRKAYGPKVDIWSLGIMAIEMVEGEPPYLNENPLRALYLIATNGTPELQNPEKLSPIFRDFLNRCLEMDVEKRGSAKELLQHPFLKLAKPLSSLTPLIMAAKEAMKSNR
Experiment [15] has the same target. To be noted: at 1 µM.
For experiment [16], the target named is Serine/threonine-protein kinase PAK 3 (Homo sapiens) (UniProt O75914). To be noted: at 0.1 µM.
Chain of Serine/threonine-protein kinase PAK 3 (Homo sapiens) (O75914 whole entry, looked up): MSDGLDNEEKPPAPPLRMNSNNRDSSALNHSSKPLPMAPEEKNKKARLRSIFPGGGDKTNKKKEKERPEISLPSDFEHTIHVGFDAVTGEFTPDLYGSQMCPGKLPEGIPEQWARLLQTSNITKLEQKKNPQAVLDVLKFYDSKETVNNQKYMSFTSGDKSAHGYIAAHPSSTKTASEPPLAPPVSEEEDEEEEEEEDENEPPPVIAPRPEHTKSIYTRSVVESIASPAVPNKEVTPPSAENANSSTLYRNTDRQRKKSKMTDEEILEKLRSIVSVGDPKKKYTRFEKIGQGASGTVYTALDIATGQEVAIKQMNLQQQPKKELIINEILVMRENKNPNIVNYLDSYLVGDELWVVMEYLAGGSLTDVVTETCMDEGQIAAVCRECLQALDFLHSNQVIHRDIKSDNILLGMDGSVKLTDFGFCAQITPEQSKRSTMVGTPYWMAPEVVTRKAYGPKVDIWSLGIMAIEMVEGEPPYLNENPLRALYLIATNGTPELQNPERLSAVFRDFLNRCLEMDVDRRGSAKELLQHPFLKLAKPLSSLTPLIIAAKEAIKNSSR
Experiment [17] shares this target. To be noted: at 1 µM.
In experiment [18] the target is Serine/threonine-protein kinase PAK 5 (Homo sapiens) (UniProt Q9P286). The following applies: at 0.1 µM.
Experiment [19] has the same target. The following applies: at 1 µM.
The target in experiment [20] is Serine/threonine-protein kinase PAK 6 (Homo sapiens) (UniProt Q9NQU5). The following applies: at 0.1 µM.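 Also: mean PAK6 inhibition reported from the GSK PKIS screen.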
Chain of Serine/threonine-protein kinase PAK 6 (Homo sapiens) (Q9NQU5 whole entry, looked up): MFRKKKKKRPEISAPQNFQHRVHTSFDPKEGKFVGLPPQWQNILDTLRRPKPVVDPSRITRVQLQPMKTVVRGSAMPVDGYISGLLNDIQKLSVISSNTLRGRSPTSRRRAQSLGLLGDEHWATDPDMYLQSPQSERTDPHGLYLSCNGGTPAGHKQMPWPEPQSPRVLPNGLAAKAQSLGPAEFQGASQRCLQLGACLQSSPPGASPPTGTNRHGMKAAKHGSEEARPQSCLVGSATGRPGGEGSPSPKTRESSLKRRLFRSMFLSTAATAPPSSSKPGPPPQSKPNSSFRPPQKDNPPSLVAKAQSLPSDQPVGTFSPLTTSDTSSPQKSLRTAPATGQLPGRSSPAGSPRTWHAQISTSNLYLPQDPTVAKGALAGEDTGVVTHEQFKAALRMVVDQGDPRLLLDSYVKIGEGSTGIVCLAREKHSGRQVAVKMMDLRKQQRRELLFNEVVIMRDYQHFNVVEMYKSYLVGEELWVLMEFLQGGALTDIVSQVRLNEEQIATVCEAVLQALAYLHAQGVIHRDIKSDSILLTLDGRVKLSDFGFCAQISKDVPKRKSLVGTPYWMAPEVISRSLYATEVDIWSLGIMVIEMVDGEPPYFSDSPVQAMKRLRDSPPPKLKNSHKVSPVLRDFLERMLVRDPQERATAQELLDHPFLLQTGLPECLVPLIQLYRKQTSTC

Chain of Dual specificity mitogen-activated protein kinase kinase 1 (Homo sapiens) (Q02750 whole entry): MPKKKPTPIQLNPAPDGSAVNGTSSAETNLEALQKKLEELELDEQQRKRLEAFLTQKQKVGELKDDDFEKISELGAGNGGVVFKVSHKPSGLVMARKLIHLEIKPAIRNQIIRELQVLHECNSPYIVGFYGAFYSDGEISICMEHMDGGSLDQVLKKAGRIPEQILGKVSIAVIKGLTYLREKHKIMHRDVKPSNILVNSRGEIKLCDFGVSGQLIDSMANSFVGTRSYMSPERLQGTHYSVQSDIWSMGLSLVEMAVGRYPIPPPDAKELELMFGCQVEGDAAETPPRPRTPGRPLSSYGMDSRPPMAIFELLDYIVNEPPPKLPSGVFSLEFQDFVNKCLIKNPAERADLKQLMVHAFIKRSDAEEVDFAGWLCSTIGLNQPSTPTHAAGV

With `CNC(=O)c1cncc(/C=C/c2ccccc2C)c1`, the inhibition (usually the drop in the measured response relative to a control, in per cent) was determined as 19.7% in [1]; 6.36% in experiment [2]; 5.22% in [3]; 8.44% in [4]; 15.5% in experiment [5]; 9.28% in [6]. Also, the inhibition in [7] worked out at 17.2%; in [8] it was 9.07%; in experiment [9], 15.2%; in [10], 1.02%; in experiment [11], 2.47%; in experiment [12], 4.67%. Further, the inhibition in experiment [13] worked out at 7.54%; in experiment [14] it was 2.06%; in experiment [15] it was 2.02%; in [16], 4.95%; in experiment [17] it was 5.93%; in [18], 15.4%. Moreover, the inhibition in experiment [19] was 4.8%; in experiment [20], -2.91%.
Take `Nc1nccc(-c2c(-c3ccc(F)cc3)ncn2C2CCNCC2)n1`: the inhibition in experiment [1] is 11.7% and 20.6%; in experiment [2], -1.59% and 0.76%; in experiment [3], 1.41% and 5.84%; in experiment [4], -0.88% and 2.53%; in experiment [5], 6.74% and 17%; in experiment [6] it was -3.42% and 0.28%. Besides, the inhibition was -0.43% and 1.1% in experiment [7]; -3.39% and 1.21% in experiment [8]; 1.14% and 0.77% in [9]; 0.83% and -0.54% in [10]; 5.19% and 1.66% in experiment [11]; -3.53% and -3.93% in experiment [12]. Besides, the inhibition in experiment [13] is -2.75% and -0.14%; in [14], -3.09% and 0.25%; in [15], -2.02% and 1.56%; in [16], -4.58% and -1.23%; in experiment [17], -3.86% and -0.28%; in experiment [18] it was -9.21% and 0.56%. The inhibition in experiment [19] was -3.77% and 2.85%; in [20], -8.03% and 2.08%.
Regarding `NS(=O)(=O)c1ccc(N/N=C2\C(=O)Nc3ccc(C(=O)NCc4ccncc4)cc32)cc1`, the inhibition in experiment [1] stood at 46.5%; in [2], 15.6%; in experiment [3], 57.6%; in experiment [4], 9.67%; in [5], 39.4%; in experiment [6], 36.8%. The inhibition is 76.1% in experiment [7]; 31.2% in experiment [8]; 72% in [9]; 0.05% in experiment [10]; 6.51% in experiment [11]; 4.25% in [12]. Also, the inhibition in [13] is 4.68%; in experiment [14], 2.01%; in experiment [15], 2.49%; in experiment [16], 4.5%; in experiment [17] it was 4.65%; in [18], 9.16%. Also, the inhibition in experiment [19] is 11.3%; in [20], -4.52%.
For the compound `COc1cccc(Nc2nccc(-c3cnn4ncccc34)n2)c1`, the inhibition in [1] stood at 63.2%; in experiment [2] it was 3.11%; in experiment [3], 29.1%; in [4], 11.1%; in experiment [5], 57.6%; in experiment [6], 6.23%. Moreover, the inhibition came to 30% in experiment [7]; 5.37% in [8]; 24.6% in experiment [9]; 1.55% in [10]; 3.21% in [11]; 2.05% in experiment [12]. The inhibition was found to be 2.16% in experiment [13]; 1% in [14]; 2.62% in [15]; 1.1% in experiment [16]; 1.63% in experiment [17]; 8.25% in experiment [18]. In addition, the figures for the inhibition in experiment [19] and in [20] were 5.51% and 1.43%, respectively.
On to `N#Cc1ccc2c(-c3ccnc(NC4CC4)n3)c(-c3ccc(F)cc3)nn2c1`, for which the inhibition stood at 46% in [1]; 0.85% in experiment [2]; 3.35% in experiment [3]; 6% in [4]; 30.2% in experiment [5]; 0.26% in experiment [6]. Further, the inhibition was 1.31% in experiment [7]; 1.49% in experiment [8]; 1.55% in [9]; -1.26% in experiment [10]; -1.31% in [11]; -1.35% in experiment [12]. Also, the inhibition in experiment [13] stood at 7.43%; in [14] it was 0.74%; in experiment [15] it was 0.16%; in [16] it was 1.37%; in [17], 2.53%; in experiment [18] it was 1.73%. The inhibition is 3.22% in [19] and -5.39% in experiment [20].
Regarding `CNC(=O)c1sc(-n2cnc3cc(OC)c(OC)cc32)cc1OCc1ccccc1C(F)(F)F`, the inhibition worked out at 12.2% in experiment [1]; 3.14% in experiment [2]; 3.6% in experiment [3]; 9.53% in [4]; 12.2% in experiment [5]; 2.47% in [6]. In addition, the inhibition in experiment [7] is 3.85%; in experiment [8] it was 5.34%; in experiment [9] it was 7.16%; in experiment [10], -0.27%; in [11], 4.9%; in [12], 2.95%. Moreover, the inhibition came to 1.15% in experiment [13]; 0.12% in experiment [14]; 0.57% in [15]; 4.1% in [16]; 2.98% in [17]; 1.27% in [18]. For the same compound, the results for the inhibition in experiment [19] and in experiment [20] were 0.17% and -2.28%, respectively.
